Test results reported in PubChem BioAssay AID1531 (NMMLSC, 2009).
The whole screen tested about 290,000 compounds, of which about 3,300 (1.1%) were called active. Cut-off read from the data, not from the text of the source: active = binding response below about 67% or above about 130%; inconclusive = no clear call, values can overlap the other calls; inactive = in between. The sample as a whole holds a higher share of actives than the screen did.

molecular target: Mitogen-activated protein kinase kinase kinase 2 (Homo sapiens) (UniProt Q9Y2U5); assay: wildtype MEKK2 PB1-MEK5 interaction, increase or decrease – biochemical, multiplex bead flow cytometry, Alexa488-MEK5, primary screen (AID 1531); details: Alexa488-MEK5 binding to MEKK2 WT, at 10 µM, actives lie on both sides

Binding response (% of control), inactive:
CN(Cc1ccco1)S(=O)(=O)c1nnc(NC(=O)c2ccccc2)s1 96%
CC(C)CCn1cnc2c1c(=O)n(CC(=O)NC(N)=O)c(=O)n2Cc1ccccc1 99%
COc1cccc(OCCCN2CCCCCC2)c1 102%
Cc1ccc(NC(=O)C/C(N)=N/O)cc1Cl 100%
O=[N+]([O-])c1ccccc1NCc1ccccc1Cl 66%
C=CCNc1nc(N)c([N+](=O)[O-])c(NC2CCCCC2)n1 100%
O=C(Nc1nnc(C2CC2)s1)c1cc(Cl)sc1Cl 102%
O=C(c1cccc([N+](=O)[O-])c1)N1CCN(C(=O)c2ccco2)CC1 99%
COCCCNC(=O)/C=C/c1ccc(OCc2c(F)cccc2Cl)cc1 106%
COc1cc(OC)c(C(=O)NCc2ccc3c(c2)OCO3)cc1OC 102%
C=C1CCN([C@@H](Cc2ccccc2)C(=O)N2CCOCC2)S(=O)(=O)c2ccccc21 107%
O=C(Cc1c(F)cccc1Cl)N1CCN(C(=O)c2ccco2)CC1 99%
CCOC(=O)c1ccc(NC(=O)c2c(N)n(C)c(=O)[nH]c2=O)cc1 98%
COC(=O)c1c(NC(=O)CCCC(=O)O)sc2c1CCCCC2 98%
COc1ccc(CC(=O)N/N=C(\C)c2ccccn2)cc1 99%
CCc1nnc(SCc2cccc(F)c2)nc1CC 103%
COc1ccc(-c2csc3ncnc(N4CCN(S(=O)(=O)c5ccccc5C#N)CC4)c23)cc1 107%
O=C(NCCN1CCOCC1)c1ccc2c(c1)N(Cc1ccc(Cl)cc1)CCS2 104%
CC(C)C[C@H](NC(=O)C1CCC(CNC(=O)[C@@H]2CCCN2C(=O)OC(C)(C)C)CC1)C(=O)O (some centres not stated) 103%
COc1ccc(CCNC(=O)CCNS(=O)(=O)c2cc(Br)cnc2N)cc1OC 106%
COc1ccc(N(C)S(=O)(=O)c2ccc3c(c2)CC(C)N3C(=O)C2CC2)c(OC)c1 (configuration not stated) 101%
C/C(=N\NC(=O)C1(C)CC1(Br)Br)c1ccc(C)cc1C (configuration not stated) 98%
CN1CCN(Cc2nc3cc(NC(=O)COc4ccc([N+](=O)[O-])cc4)ccc3n2C)CC1 109%
O=C(c1ccc(F)cc1)n1c(=S)nc2ccccn21 80%
COc1ccc(Cl)cc1-n1c(=S)sc2c(=O)n(-c3ccc(F)cc3)c(SCC(=O)O)nc21 101%
O=C1C(Cc2ccc(O)cc2)NC(=S)N1Cc1ccccc1 (configuration not stated) 97%
CCn1c(=N)n(CC(=O)c2cccc(OC)c2)c2ccccc21 96%
O=C(NCc1ccccc1)c1onc(CSc2ccncc2)c1C(=O)NCc1ccccc1 104%
Cc1ccc(NC(=O)CN(C)CC(=O)Nc2cccc(F)c2)cc1[N+](=O)[O-] 97%
Cc1cc(=O)[nH]c(SCc2cc(Cl)ccc2OC(F)F)n1 106%
CCOC(=O)c1cc2occc2n1CC(=O)NC1CCC(C)CC1 (configuration not stated) 99%
Cc1cc(C)n(CCNS(=O)(=O)c2ccc(Cl)cc2)n1 103%
CS(=O)(=O)N(Cc1nc2sc3c(c2c(=O)[nH]1)CCCC3)C1CCCCC1 99%
O=C(CC1NCCNC1=O)Nc1cc(Cl)cc(Cl)c1 (configuration not stated) 108%
CCCc1nn(C)c2c(=O)[nH]c(-c3cc(S(N)(=O)=O)ccc3OCC)nc12 105%
CCOc1ccc(C(=O)COC(=O)c2ccc(-n3cnnn3)cc2)cc1 99%
C(=N\N1CCN(c2ccccn2)CC1)/C1=C(N2CCOCC2)C(=C/c2ccccc2)/CC1 104%

Binding response (% of control), active:
CN1CCN(/N=C/c2ccc(C#N)cc2)CC1 166%
CC(=O)c1cccc(NC(=O)CN2C(=O)c3cccnc3Oc3ccc(Cl)cc32)c1 68% [inhibitor]
Cn1c(C(=O)NCCCN2CCN(c3cccc(Cl)c3)CC2)cc2c(=O)n(C)c3ccccc3c21 173%
CN1CCN(c2ccccc2NC(=O)COc2ccc(C3CCCCC3)cc2)CC1 145%
CCN1CCN(c2ccc(S(=O)(=O)N3CCCCC3)cc2NC(=O)Cc2c(Cl)cccc2Cl)CC1 150%
CCCc1cc(=S)n2c([nH]c3ccccc32)c1C#N -3% [inhibitor]
CCN(CC)CCOc1ccc2c(c1)C(=NNC(=O)c1ccccn1)c1cc(OCCN(CC)CC)ccc1-2 191%
CN(C)CCCN(C(=O)c1ccc(S(=O)(=O)N2CCCc3ccccc32)cc1)c1nc2ccc(F)cc2s1 232%
Cc1c(CCOC(=O)CC23CC4CC(CC(C)(C4)C2)C3)sc[n+]1Cc1ccc([N+](=O)[O-])cc1 172%
CCOC(=O)/C(C#N)=C/c1ccc(OCC(=O)Nc2ccccc2)c(OC)c1 37% [inhibitor]
